In all, about 310,000 compounds went through this assay and about 14,000 (4.5%) showed an effect of 50% or more. Effects have a minus sign here. Only a selection was taken, and strong results are over-represented in it overall.
Molecular target: human ether-à-go-go-related gene (hERG) potassium channel (human, UniProt Q12809)
Assay: primary screen, population patch clamp on CHO cells stably expressing hERG; higher = less effect of the substance
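Also: peak tail current of the secondary pulse compared with the same well before compound.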

Sequence of human ether-à-go-go-related gene (hERG) potassium channel (Q12809 whole entry, looked up): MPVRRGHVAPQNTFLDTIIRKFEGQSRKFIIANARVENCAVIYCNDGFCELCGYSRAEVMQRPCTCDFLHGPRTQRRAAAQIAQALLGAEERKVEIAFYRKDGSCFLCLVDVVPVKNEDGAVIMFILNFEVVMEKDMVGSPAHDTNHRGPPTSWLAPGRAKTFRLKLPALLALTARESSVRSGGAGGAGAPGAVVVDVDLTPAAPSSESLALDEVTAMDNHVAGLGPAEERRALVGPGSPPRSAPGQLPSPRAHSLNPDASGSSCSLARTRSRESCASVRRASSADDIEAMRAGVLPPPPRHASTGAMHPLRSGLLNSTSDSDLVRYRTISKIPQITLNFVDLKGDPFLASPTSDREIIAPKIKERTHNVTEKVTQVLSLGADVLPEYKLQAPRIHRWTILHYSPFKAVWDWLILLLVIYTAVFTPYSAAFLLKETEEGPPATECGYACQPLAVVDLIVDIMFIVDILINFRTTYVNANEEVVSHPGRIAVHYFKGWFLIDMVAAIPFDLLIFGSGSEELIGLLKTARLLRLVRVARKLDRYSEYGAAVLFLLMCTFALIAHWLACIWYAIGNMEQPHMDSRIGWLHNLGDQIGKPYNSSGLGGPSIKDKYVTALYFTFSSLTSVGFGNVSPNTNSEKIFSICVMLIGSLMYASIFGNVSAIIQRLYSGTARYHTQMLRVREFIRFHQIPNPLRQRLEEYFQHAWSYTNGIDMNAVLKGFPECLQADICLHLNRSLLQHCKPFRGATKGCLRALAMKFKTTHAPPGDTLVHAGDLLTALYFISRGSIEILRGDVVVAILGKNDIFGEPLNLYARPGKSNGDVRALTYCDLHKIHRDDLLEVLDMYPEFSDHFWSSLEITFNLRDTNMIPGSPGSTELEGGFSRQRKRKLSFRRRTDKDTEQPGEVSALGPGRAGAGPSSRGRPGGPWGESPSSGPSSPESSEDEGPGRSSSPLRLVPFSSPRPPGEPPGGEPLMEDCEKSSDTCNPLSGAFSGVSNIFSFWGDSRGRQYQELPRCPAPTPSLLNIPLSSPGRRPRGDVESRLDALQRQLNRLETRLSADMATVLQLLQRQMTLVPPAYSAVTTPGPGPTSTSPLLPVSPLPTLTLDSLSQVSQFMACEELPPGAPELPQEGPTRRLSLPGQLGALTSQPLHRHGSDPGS

SMILES | hERG current change (%, negative = inhibition) at 10uM [%]
CCOC(=O)c1ccc(NC(=O)c2c(C)[nH]c(C(=O)OCC)c2C)cc1 | -6.95
CCCCn1c(N)c(N(CCC(C)C)C(=O)COC(=O)c2ccccc2)c(=O)[nH]c1=O | 3.79
O=C(Nc1ccc(C(=O)N2CCOCC2)cc1)c1cccc(Br)c1 | 3.11
CCN1CCCC1CNC(=O)c1cc(COc2ccc(C)c(C)c2)on1 (stereo not shown) | -65.2
CCN(C1=NS(=O)(=O)c2ccccc21)N(CC)S(=O)(=O)c1ccc(C)cc1 | 19.8
Cl.N=c1n(CCN2CCOCC2)c2ccccc2n1CC(O)COc1ccccc1 (stereo not shown) | -39.3
COc1ccccc1OCCOc1ccc(/C=C2\C(=N)N3N=C(S(C)(=O)=O)SC3=NC2=O)cc1 | 12
COc1ccccc1NC(=O)C(C)N1C(=O)c2ccccc2C1=O (stereo not shown) | 5.76
Cc1ccc(NC(=O)CCN2C(=O)C3CC=CCC3C2=O)cc1Cl (stereo not shown) | -10.9
COc1ccc(/C=N\NC(=O)c2cc(O)c(O)c(O)c2)cc1COc1ccc(C(=O)OCC(C)C)cc1 | 21
Cc1ccc(N(CC(O)CN2CCOCC2)S(=O)(=O)c2ccc3ccccc3c2)cc1 (stereo not shown) | -67.4
O=C(CC1NCCNC1=O)Nc1ccc(Oc2ccccc2)cc1 (stereo not shown) | 25.6
O=C(Nc1ccccn1)C(NS(=O)(=O)c1cccc2nsnc12)c1ccccc1 (stereo not shown) | -4.67
Cc1c(CN2CCc3c([nH]c4ccccc34)C2C2CCCCC2)cnn1C (stereo not shown) | -38.7
Cc1nc(C)c(C(=O)NNS(=O)(=O)c2ccccc2)s1 | 8.26
Cc1nonc1CC(=O)NC1CC(C)(C)Cc2c1cnn2-c1ccc(F)cc1 (stereo not shown) | -15.7
CCOC(=O)c1cnc2c(C)cc(Cl)cc2c1N1CCN(C)CC1.Cl | -19.6
O=C(CN1CCN(S(=O)(=O)c2ccc(Br)cc2)CC1)Nc1ccc2c(c1)OCCO2 | -27.9
COc1ccc(N2CC(C(=O)N/N=C/c3ccc([N+](=O)[O-])cc3)CC2=O)cc1 (stereo not shown) | -59.5
O=[N+]([O-])c1ccc(S(=O)(=O)N2CCC3(CC2)OCCN3S(=O)(=O)c2cccs2)cc1 | -50.4
CCOC(=O)CSc1nc2ccccc2c(=O)n1C | 10.1
Cc1ccc(S(=O)(=O)NCC(c2cccnc2)N2CCN(Cc3ccccc3)CC2)cc1 (stereo not shown) | -73.1
COc1ccc(CCNC2CCCCCC2)cc1 | -4.62
O=C(c1cc2ccccc2oc1=O)N(Cc1ccc2c(c1)OCO2)Cc1ccco1 | -59.3

SMILES | hERG current change (%, negative = inhibition) at 10uM [%]
O=C1CN(c2nc(-c3ccccc3)c3cc(Cl)ccc3n2)c2ccccc2N1 | 13.1
CCCc1nc(C)c2c(=O)[nH]c(-c3cc(S(=O)(=O)N4CCN(CC)CC4)ccc3OCC)nn12.O=C(O)CC(O)(CC(=O)O)C(=O)O | 0.215
O=C(COC(=O)c1ccccc1C(=O)c1ccccc1)NCCc1ccccc1 | -64.8
O=S(=O)(c1ccccc1)c1nc(-c2cccs2)oc1NCCCn1ccnc1 | -75.1
Cc1ccc(CNC(=O)C2CCCN(c3ncnc4c3nc3n4CCCCC3)C2)cc1 (stereo not shown) | -49
Nc1nc(SCC(=O)Nc2ccc(Oc3ccccc3)cc2)n[nH]1 | -4.09
CC(=O)c1ccc(N2CCN(C(=O)c3cc(-c4cccnc4)nc4ccc(Br)cc34)CC2)cc1 | 2.5
Cc1cc(C)n(CCNC(=O)c2cc(COc3ccc4ncccc4c3)on2)n1 | -3.15
COc1ccccc1N1CCN(Cc2nc(-c3ccc(F)cc3)oc2C)CC1 | -65.9
Cc1cc(C)c[n+](-c2[nH]c(=O)sc2/C=N/N=C(\N)[S-])c1 | 22
CCOc1cc(C(=S)N2CCOCC2)ccc1OS(=O)(=O)c1ccccc1[N+](=O)[O-] | 8.98
COc1ccc(-c2cn(Cc3cccc(OC)c3)nn2)cc1 | -0.524
Cc1ccc(-n2cccn2)c([C@@H]2C[C@H]3CN(C)C(=O)[C@]34CCCN24)c1 | -61.1
CCCN(CC(=O)Nc1ccc(Cl)cc1Cl)C(=O)/C=C/c1cccc([N+](=O)[O-])c1 | -15.6
O=C(CN1CCOCC1)Nc1ccc(NC(=O)c2ccccc2F)cc1 | 10.7
Cc1ccc(N(C(=O)c2cccs2)C2C=CS(=O)(=O)C2)cc1 (stereo not shown) | -24.4
CCc1ccc2nc(N(CCCN(C)C)C(=O)c3ccc(S(=O)(=O)N4CCCC4)cc3)sc2c1.Cl | -67.7
O=C(CCN1c2ccccc2Sc2ccccc21)OCC(=O)N1CCN(C(=O)c2ccco2)CC1 | -66
COc1ccc(Cn2c(N)c(C#N)c3nc4ccccc4nc32)cc1 | 11.2
Cc1ccccc1C(=O)Nc1ccnn1C1CCN(C2CCSCC2)CC1 | -49.5
O=C(Cn1nnc(-c2ccccc2F)n1)Nc1ccc2c(c1)OCCO2 | 11.3
Cc1ccc(CN2CCN(CC(=O)N3CCc4ccccc4C3)C2=O)cc1 | -50.8
O=C1C=C(Nc2ccccc2)CC(c2ccccc2)C1 (stereo not shown) | 9.51
CN(Cc1nccn1C)C(=O)CC1C(=O)NCCN1Cc1ccc(F)cc1Cl (stereo not shown) | -68.9

SMILES | hERG current change (%, negative = inhibition) at 10uM [%]
O=S(=O)(c1ccccc1)N1CCN=C1SCc1cccnc1 | -12.1
COc1cc(NC2c3ccccc3C(=O)N2Cc2ccccc2Cl)cc(OC)c1OC (stereo not shown) | -0.846
COc1ccc(CCC(=O)N2CCN(S(=O)(=O)c3cccc(Cl)c3)CC2)cc1 | -34.8
CCc1cccc(OCCCCN(CC)CC)c1 | -37.9
O=C(NC1CCCCCC1)C1CC(=O)N(Cc2ccccc2)C1 (stereo not shown) | 5.17
CCOC(=O)CNC(=S)N(CCCN1CCN(C)CC1)Cc1cccs1 | -43.5
COc1ccc(CC(=O)Oc2ccc(C)cc2Br)cc1OC | 3.25
O=C(Cn1cnc2ccccc21)N/N=C/C(Br)=C/c1ccccc1 | 5.98
CC(C)[C@H](NC(=O)OCc1ccccc1)C(=O)OCC(=O)N1CCN(c2ccccc2)CC1 | -58.3
O=C(NCCN1CCOCC1)c1cccc(S(=O)(=O)N2CCCC2)c1 | 6.43
CC(=O)NC(CC(=O)Nc1nc(-c2ccccc2)c(C(C)=O)s1)c1ccccc1 (stereo not shown) | -44.4
CC(NCc1ccc2c(c1)OCO2)C(=O)NC1CCCc2ccccc21.O=C(O)C(=O)O (stereo not shown) | -22.6
Nc1cc(N)nc(SCC(=O)N2CCN(C(=O)c3ccco3)CC2)n1 | 0.783
CCOC(=O)C1CCN(C(=O)c2cc3c(=O)n4ccccc4nc3s2)CC1 | -6.6
CCOC(=O)N1CCC(N2CCCC(C(=O)c3cc(F)ccc3OC)C2)CC1 (stereo not shown) | -86.7
N#Cc1ccc(CN2CCN(C(=O)c3ccc(S(=O)(=O)NCc4ccco4)cc3)CC2)cc1 | -59.8
CCOc1ccc(NC(=O)CSc2nncn2C)cc1 | 18.7
CCOC(=O)N1CCN(C(=O)Nc2cccc(Cl)c2)CC1 | 2.81
Cc1c(OCc2ccc([N+](=O)[O-])cc2)ccc2c3c(c(=O)oc12)CCC3 | 0.652
COc1cccc2cc(C(=O)NCc3ccccc3Br)c(=O)oc12 | 19
CC(C)CCN1CCN(Cc2c(F)cccc2Cl)CC1CCO (stereo not shown) | -21.6
O=C(c1ccc([N+](=O)[O-])o1)N1CCN(c2nc3ccc(F)cc3s2)CC1 | -23.7
CC(/C=N\NC(=O)CN1CCN(S(=O)(=O)c2ccc(C)cc2)CC1)=C\c1ccccc1 | -68.1
Cc1ccc(S(=O)(=O)Nc2ccc(SC(F)F)cc2)c(C)c1 | 10.3

SMILES | hERG current change (%, negative = inhibition) at 10uM [%]
Cc1ccc(-c2nn3c(C)nnc3c3ccccc23)cc1S(=O)(=O)N1CCN(CCO)CC1 | -74.5
O=C(Nc1ccc(F)cc1F)N1CCN(CCc2ccccc2)CC1 | -15.6
O=C(NCCc1csc(-c2cccnc2)n1)c1ccccc1Br | -4.05
O=C(NCc1cccnc1)c1cccn2c(=O)c3sccc3nc12 | -63.2
CC1CCCN(C(=O)COC(=O)CNC(=O)c2ccc(Br)cc2)C1 (stereo not shown) | -8.3
COc1ccccc1CNC(=O)c1oc2ccc(S(=O)(=O)N3CCCC3)cc2c1C | -4.46
Cc1cccc(NC(=O)CC2(CC(=O)O)CCCC2)c1 | 24.6
CCN(CCn1cccn1)C(=O)c1cc(COc2c(F)cccc2F)on1 | 0.76
CS(=O)(=O)N1CCN(C2C3CC4CC(C3)CC2C4)CC1.O=C(O)C(=O)O (stereo not shown) | 26.3
CCc1cccc(OCCOCCN2CCCC2)c1.O=C(O)C(=O)O | -46.1
Cc1ncoc1C(=O)N1CCCC(CCC(=O)NCc2ccccc2F)C1 (stereo not shown) | -6.93
Clc1ccc(-n2c(SC/C=C/c3ccccc3)nnc2-c2cccnc2)cc1 | -50.3
CC(C)[C@H](NC(=O)c1ccc(F)cc1)C(=O)N(C)Cc1cccs1 | -13.8
CN(C)C(CNC(=O)CSc1nc2ccccc2c(=O)n1Cc1ccco1)c1ccccc1 (stereo not shown) | -67.1
O=C(NCc1ccccc1)[C@]1(C(F)(F)F)C[C@H](CCc2ccccc2)CCCO1 | 3.84
COc1ccc2c(c1)c(C(=O)N/N=C/c1ccc(O)c(O)c1)c(C)n2C | 9.18
CCNC(=O)NC(=O)C(C)N1C(=O)NC(c2ccccc2)(c2ccccc2)C1=O (stereo not shown) | -43.6
CCOc1ccc(S(=O)(=O)N2CCCCC2)cc1NC(=O)CN1C(=O)NC(CC)(c2ccccc2)C1=O (stereo not shown) | -15
Br.O=[N+]([O-])c1ccc(CSC2=NCCN2)cc1 | -15.3
COc1ccc(CNCc2c(C(=O)N(C)C)nc3ccc(Cl)cn23)c(OC)c1 | -11.1
CCCCCCNS(=O)(=O)c1ccc(NC(=O)C2CCCO2)cc1 (stereo not shown) | -21.8
CC(C)(C)C(=O)N1CCN(c2nc3ccc(Br)cc3s2)CC1 | -8.45
